An excerpt weighted towards active compounds, which were near 6.2% of everything screened.
HT1080 IDH1KD tx: kills HT-1080 cells with IDH1 knockdown | HT-1080 IDH1 knockdown viability, ATP luminescence, 48 h | Potency, µM (doses to about 46.1 µM), for inactives: at the highest dose activity, negative = toxicity, most hits filed as cytotoxic | 360,000 tested, 2% active | AID 686971;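 note: 0% = DMSO wells and -100% = cell-free medium wells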
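After a 2 h attachment period, IDH1KD HT-1080 cells took pin-transferred compound for 48 h at 37 °C; ATP-based luminescence after 10 min room-temperature reagent incubation reported viability.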
S2 tox: reduces viability in counter-screen for ATXN expression inhibitors; S2 cells (HEK-293 line with an ATXN2-luciferase reporter) viability, CellTiter-Fluor protease fluorescence, 24 h; Potency, µM (highest dose often 56.7 µM), most hits filed as cytotoxic; 400,000 tested, 0.49% active; note: nearly all actives have a fitted effect of over 40% in size
KB-V1 MDR tox: kills drug-selected multidrug resistant KB-V1 cells. KB-V1 MDR cells viability, CellTiter-Glo, 72 h. 400,000 tested, 3.4% active. AID 1347076. Potency, µM (top dose mostly 46.1 µM), usual class: cytotoxic; note: % is set by controls: 0 for no effect and ±100 for the full control effect; nearly all actives have a fitted effect of over 60% in size
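qHTS viability screen in drug-selected KB-V1 MDR cells: 72 h compound treatment at 37 degrees C, ATP luminescence end point.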
KB-3-1 cytotox: KB-3-1 parental cell cytotoxicity; KB-3-1 viability, CellTiter-Glo ATP luminescence, 72 h; Potency, µM (top dose mostly 46.1 µM), hits mostly cytotoxic; 400,000 tested, 1.4% active; note: % is set by controls: 0 for no effect and ±100 for the full control effect; nearly all actives have a fitted effect of over 60% in size
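Luminescent ATP read-out (CellTiter-Glo) measures survival of drug-naive KB-3-1 cells after 72 h compound exposure at 37 °C. Titration series was screened from lowest to highest concentration, with DMSO vehicle plates as background controls.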
ATXN2 expr inh: inhibitors of ATXN2 expression | HEK-293 ATXN2-luciferase reporter, luminescence, 24 h | Potency, µM (series often up to 57 µM), inactives show top-dose activity change, negative = inhibition, usual class: inhibitors | 360,000 tested, 0.72% active | AID 1745845; note: % is set by controls: 0 for no effect and ±100 for the full control effect; nearly all actives have a fitted effect of over 55% in size
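ATXN2-luciferase reporter cells (luciferase flanked by upstream and downstream ATXN2 gene portions) were treated 24 h at 37 °C with compounds at up to 57 uM. SteadyGlo luminescence gave expression; GF-AFC fluorescence gave viability.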
HT1080NT lethal: kills 2HG-producing HT-1080-NT fibrosarcoma cells; AID 686970; Potency, µM (series often up to 46.1 µM), for inactives: top-dose activity, negative = less viability, most hits filed as cytotoxic; 360,000 tested, 1.6% active; HT-1080-NT fibrosarcoma viability, CellTiter-Glo ATP luminescence, 48 h;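 note: NT is the 2HG producing partner of a matched IDH1 knockdown line; 0% = DMSO-treated cells and -100% = media-only wells without cells; nearly all actives have a fitted effect of over 55% in size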
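A 48-hour cytotoxicity screen used HT-1080-NT cells plated 2 hours before compound delivery. ATP-based CellTiter-Glo luminescence measured viability, normalized to DMSO and no-cell controls.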
Starred values were filed as active, the others as inactive; i = inactive; ? = inconclusive; nt = no result shown; ! = repeats disagree. Calls come from the whole dose curve; as a rule, active = well fitted curve in the direction sought with a large enough effect; inconclusive = small, poorly fitted or top-dose-only effect, or another doubt; inactive = no such curve, though single readings can be large; an effect the other way counts as inactive or inconclusive. Potency is the fitted concentration of half-maximal effect.

SMILES	HT1080 IDH1KD tx	S2 tox	KB-V1 MDR tox	KB-3-1 cytotox	ATXN2 expr inh	HT1080NT lethal
CCc1cccc(NC(=O)c2c(N3CCCC3=O)c3cc(C)ccc3n2C)c1	nt	i	18.4µM*	?	-34.8%	nt
CCN1/C(=C/c2cc[n+](C)cc2)C=Cc2cc(C)ccc21	?	nt	i	2.91µM*	?	-4.6%
C/C(=N\NC(=O)COc1ccccc1-c1ccccc1)c1ccccn1	?	nt	4.11µM*	?	?	?
Cc1cc(NC(=O)CCCS(=O)(=O)c2nc(-c3cccs3)cc(C(F)(F)F)n2)no1	5.8µM*	28.2µM*	i	13µM*	?	5.8µM*
N#Cc1c(NC(=O)C2CC(c3ccccc3Cl)=NO2)sc2c1CCC2 (stereo not given)	-0.4%	i	25.9µM*	i	18.5%	-2.3%
Cc1cc(N/N=C/c2ccncc2)nc2ccccc12	-4.1%	i	6.51µM*	?	nt	7.4%
COc1cccc(-c2nc3cc(SC)ccc3cc2CN(C(=O)c2sccc2C)C2CC2)c1	nt	i	nt	nt	nt	nt
CCn1c2ccccc2c2cc(/C=C3\C=Cc4ccccc43)ccc21	nt	nt	i	i	nt	nt
CCOC(=O)C1CCCN(S(=O)(=O)c2ccc3[nH]c(=O)ccc3c2)C1 (stereo not given)	nt	i	i	i	-5.5%	nt
CC(C)NC(=O)NC(=O)CSc1ncc(C(F)(F)F)cc1Cl	-9.3%	i	i	i	-33.5%	3.6%
O=C(OCCC12CC3CC(CC(C3)C1)C2)c1ccc(NCc2cc(O)ccc2O)cc1	7.31µM*	nt	?	14.6µM*	?	6.51µM*
COCCCNC(=O)C1CCN(c2nc3ccc(C)cc3[nH]2)CC1	nt	nt	i	i	nt	nt
N#Cc1c(NC(=O)C2CC(c3ccccc3O)=NO2)sc2c1CCC2 (stereo not given)	-7.0%	i	20.6µM*	i	6.7%	-0.3%
Oc1ccc(N=Nc2nc(-c3ccccc3)c(-c3ccccc3)[nH]2)cc1	-21.5%	11.2µM*	?	?	10.5%	-4.5%
NC1=NC(=Nc2cccc(S(N)(=O)=O)c2)c2ccccc21	-1.0%	i	i	i	nt	-7.9%
O=C(CSC(=S)N1CCCC1)c1cc(Br)cc(Br)c1O	-14.9%	i	i	i	?	16.4µM*
CCC(=O)NCc1nc2ccccc2n1Cc1ccccc1F	-5.1%	i	23.1µM*	i	1.3%	1.6%
O=C(Nc1cccc(S(=O)(=O)N2CCCCC2)c1)c1ccccc1NS(=O)(=O)c1ccc(F)cc1	23.1µM*	i	20.6µM*	?	-15.8%	?
COC(=O)c1ccc(OC(=O)CS(=O)c2ccccc2[N+](=O)[O-])cc1 (stereo not given)	-4.1%	i	i	i	7.1%	-2.6%
O=C1CCc2cc(S(=O)(=O)Nc3ccc(F)c(Cl)c3)ccc2N1	nt	nt	i	i	nt	nt
Cc1cc2ccccc2c[n+]1C	nt	nt	i	?	nt	nt
COc1cc2nc(N3CCCN(C)CC3)nc(NC3CCCCC3)c2cc1OC	?	nt	nt	nt	nt	17.8µM*
COC(=O)c1cc(Cl)ccc1NCC(N)c1ccccc1 (stereo not given)	18.4µM*	?	i	i	?	20.6µM*
CCN(Cc1nc2cc(Cl)ccc2c(=O)[nH]1)C(=O)c1nn(C)c(=O)c2ccccc12	-4.5%	i	18.4µM*	i	-19.2%	-11.6%

Bioassay records deposited in PubChem by National Center for Advancing Translational Sciences (NCATS).
